Data on 40 sequences can be found in the OligoGym collection.
Note: reference of the scale not given here.

The target of one assay is SPATA2. As to the kind of experiment: pooled miR-30 sensor sort-seq; sequence = guide strand. The following applies: shRNA.
In turn, TGAGACTTTTGAACACTGGGTG displayed a sensor-assay potency score (higher = more potent) of 0.544.
Still for that read-out and setting: then TGGAACTGCACGTACTTCCGAA, with -0.761.
Still for that read-out and setting: with TCATAGAACTGGATCAGCCGGA the figure was 0.651; with TCACTCTTTTTGTAGCAGGGGT, -0.679.
In turn, TTGACAGTACAGTAAGAGGGGC returned a sensor-assay potency score (higher = more potent) of -0.34.
The same measure, in the same setting: then TTGTGAGTGGATTTCTAGCATC, with -1.52; and TGAGTGGATTTCTAGCATCTGC, with -1.11; and TTGATGTAGCCCTTGGAGCTGG, with -0.512.
Same read-out and setting: then TCTTCCAGTAATGTCGACTTGA, with 0.423; and TTGTCCTTCACTTGTGAGTGGA, with -0.193.
In turn, TCTGAGCAGCCACACATCCGGC showed a sensor-assay potency score (higher = more potent) of -1.47.

In a further assay the target is SPATA5L1. Described as above. As to conditions: shRNA.
In turn, TTGAACATCACATCCTGTCTTG displayed a sensor-assay potency score (higher = more potent) of 0.227.
Still for that read-out and setting: then TTGTCTTAAGTCCAACACCATC, with -1.76; and TAGATGATCTTATCTAATCTTC, with -0.209.
Same read-out and setting: then TTAACTTCAGTTTTACATCTTC, with 0.121.
Regarding TTGCTTGTCGAAATATCTGAGA, the sensor-assay potency score (higher = more potent) was -0.878.
With TAATCTTCCAGGTCGTAACAAA, the sensor-assay potency score (higher = more potent) is -1.18.
In turn, TATCTAATCTTCCAGGTCGTAA came in with a sensor-assay potency score (higher = more potent) of -0.994.
The sequence TGATCTTATCTAATCTTCCAGG came in with a sensor-assay potency score (higher = more potent) of -0.767.
The same measure, in the same setting: with TTCTTGAACATCACATCCTGTC the figure was -0.27.
TTATCTAATCTTCCAGGTCGTA showed a sensor-assay potency score (higher = more potent) of -0.899.
For TTCTGAATCTCCAACAAACGGT, the sensor-assay potency score (higher = more potent) is -0.635.
In turn, AAAAACTTCTTGAAACTCCTGT registered a sensor-assay potency score (higher = more potent) of 1.07.

For a further assay, the target named is SPATS2L. The description is as above. As to conditions: shRNA.
The sequence TTGATCTTCTTCACGGAACTAT showed a sensor-assay potency score (higher = more potent) of -0.0493.
Same read-out and setting: with TTGTCTTTAGCATCTTTGTTGC the figure was -0.548.
Regarding TTTAGAACTTGAATTGCACTGC, the sensor-assay potency score (higher = more potent) worked out at 0.683.
Take TATCTAGTTAGAGAAACGGTGC: the sensor-assay potency score (higher = more potent) was -0.565.
Same read-out and setting: with TATTGTTCTTCTTTTTTCCTGT the figure was 0.296.
For TTCATTATTGCTTTTGTTGGGA, the sensor-assay potency score (higher = more potent) was determined as 0.203.
Still for that read-out and setting: then TATATTCTGATTGACACTCTTT, with 0.138.
On the same count and under the same terms, with TTGAATTGCACTGCCATCCACA the figure was 0.0707; with TTCGTTAGCAGAATCTGTGGAC, 0.593.
Same read-out and setting: with TTGTTGGGAACAACTGATCTAA the figure was -0.513.
As to TTCTTCTTTAACTTTATCCATT, the sensor-assay potency score (higher = more potent) was -1.35.
On the same count and under the same terms, with TTGGTTAGAAGATCCATTCTGC the figure was 0.635.

The target in the next assay is SPESP1. The assay is described as above. The following applies: shRNA.
In turn, TTTTATTACTTGTTCGTCCTAC had a sensor-assay potency score (higher = more potent) of 0.295.
On the same count and under the same terms, then ATGTATTGAATACTGTAGCAGC, with -1.16; and TAGATGATTCAGTAACAACTGG, with -0.346.
Sequence TAGATTTTTTCTCACGACCTGG returned a sensor-assay potency score (higher = more potent) of -0.569.
Same read-out and setting: then TAGATCTAGAATTACACAGCAT, with -0.409.
